Assay results from the supplement of paper PMC7411054.
Where a name gives a salt, the structure may show the parent alone. Values without a mark were called inactive.

Test system: WPMY1-ACTB-RAB5A
Test: phenotypically active (imaging signature differs from DMSO and reproducible) at any of 0.3-9 uM (binary (1 = active, 0 = inactive)); higher = active
Conditions: treatment time: 24 h
In short: (§1)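 The reporter lines, fifteen in total and built by gene editing in A549, HepG2 and WPMY1 cells, used BFP for segmentation alongside GFP and RFP/FusionRed markers. Each was treated at 0.3, 1, 3 or 9 µM for 24 h in four wells and then imaged live, with live-cell features normalised to solvent control wells. Deviation meant ≥3 of 4 wells beyond the 95th percentile of control Euclidean distances; reproducibility meant a median replicate Pearson correlation above the 95th percentile of non-replicates. Only conditions meeting both were scored as phenotypically active.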

| SMILES | phenotypically active |
| --- | --- |
| CC/C(=C(\CC)c1ccc(O)c(CN(CC)CC)c1)c1ccc(O)c(CN(CC)CC)c1 | 1 (active) |
| CNCCC(Oc1ccc(C(F)(F)F)cc1)c1ccccc1 (stereo not drawn) [fluoxetine] | 0 |
| Cn1cc(C2=C(c3ccc(Cl)cc3Cl)C(=O)NC2=O)c2ccccc21 | 0 |
| CC(C)COCC(CN(Cc1ccccc1)c1ccccc1)N1CCCC1 (stereo not drawn) [bepridil] | 0 |
| COc1cc(OC)c2cc(-c3ccncc3)cnc2c1 [DMPQ dihydrochloride] | 0 |
| O=C(NOCC1CC1)c1ccc(F)c(F)c1Nc1ccc(I)cc1Cl | 0 |
| Cn1cc(CCn2cnc(-c3cnn(C)c3)c2-c2ccc(C#N)cc2)cn1 | 0 |
| COc1ccc(CCNCc2ccc(OCc3ccc(Cl)nc3)c(OC)c2)cc1OC [SBE 13 hydrochloride] | 1 (active) |
| O=C(O)Cc1cccc(OCCCN(Cc2cccc(C(F)(F)F)c2Cl)CC(c2ccccc2)c2ccccc2)c1 [GW 3965 hydrochloride] | 0 |
| N#C/C(=C(/N)Sc1ccc(N)cc1)c1ccccc1C(F)(F)F | 0 |
| CCOP(=O)(OCC)C(=Cc1cc(C(C)(C)C)c(O)c(C(C)(C)C)c1)P(=O)(OCC)OCC | 0 |
| O=C([C@H](Cc1cccc(C(F)(F)F)c1)NS(=O)(=O)c1cc(F)c2c(c1)CCNC2)N1CCCC1 [(S)-PFI 2 hydrochloride] | 0 |
| Cc1noc(C)c1Cn1cc(C#N)c2cc(Oc3ccc(NC(=O)[C@@H]4CCCN4)cc3)ccc21 | 1 (active) |
| CCCS(=O)(=O)Nc1ccc(F)c(C(=O)c2c[nH]c3ncc(Cl)cc23)c1F | 0 |
| COc1c(C=O)c(O)cc2c1C(=O)c1ccccc1C2=O [Damnacanthal] | 1 (active) |
| COc1ccc(CNC(=O)Nc2ncc([N+](=O)[O-])s2)cc1 | 0 |
| CC(C)(C)c1ccc2cc(C#N)c(C#N)cc2c1 | 0 |
| C[C@H]1Oc2cc(cnc2N)-c2c(nn(C)c2C#N)CN(C)C(=O)c2ccc(F)cc21 | 0 |
| CC(C)OC(=O)c1cc2c(OCC(O)CNC(C)(C)C)cccc2[nH]1 (stereo not drawn) | 1 (active) |
| COc1ccccc1OCCNCC(O)COc1cccc2[nH]c3ccccc3c12 (stereo not drawn) [Carvedilol] | 1 (active) |

| SMILES | phenotypically active |
| --- | --- |
| CCCCOc1cc(C(=O)NCCN(CC)CC)c2ccccc2n1 [cinchocaine] | 1 (active) |
| O=S(=O)(c1cccc2cnccc12)N1CCCNCC1 [fasudil] | 1 (active) |
| Clc1ccccc1C(c1ccccc1)(c1ccccc1)n1ccnc1 [Clotrimazole] | 0 |
| CSc1ccc2c(c1)N(CCC1CCCCN1C)c1ccccc1S2 (stereo not drawn) [thioridazine] | 1 (active) |
| CCCNCC(O)COc1ccccc1C(=O)CCc1ccccc1 (stereo not drawn) [propafenone] | 1 (active) |
| O=C(O)[C@@H]1[C@H]2C[C@H]3c4[nH]c5ccccc5c4CCN3C[C@@H]2CC[C@@H]1O [Yohimbinic acid monohydrate] | 1 (active) |
| COc1cc(N2CCC(N)CC2)ccc1Nc1ncc(Cl)c(-c2c[nH]c3ccccc23)n1 | 1 (active) |
| COc1cc2ncnc(Nc3ccc(Cl)cc3F)c2cc1OC | 0 |
| Cc1noc(C)c1-c1ccc2c(c1)nc(CCc1ccc(OCCCN(C)C)cc1)n2CCN1CCOCC1 | 1 (active) |
| Cc1ccc(NC(=O)c2cccc(N(C)C)c2)cc1NC(=O)c1ccc(O)cc1 | 1 (active) |
| Cc1cc(Nc2ccc(NC(=O)c3ccc(Nc4ccnc5ccccc45)cc3)cc2)nc(N)n1 | 1 (active) |
| Cc1ccc(NC2=CC(=O)c3sc(C)nc3C2=O)cc1 [Ryuvidine] | 1 (active) |
| C[C@]1(O)C[C@@H](c2nc(-c3ccc4ccc(-c5ccccc5)nc4c3)c3c(N)nccn32)C1 [linsitinib] | 1 (active) |
| COc1cc2c(cc1OCCCN1CCCC1)N=C(N)C21CCC1 | 0 |
| O=C(O)C[C@H](O)C[C@H](O)/C=C/c1c(C2CC2)nc2ccccc2c1-c1ccc(F)cc1 [Pitavastatin calcium] | 1 (active) |
| CC#CC(=O)N1CCC[C@H]1c1nc(-c2ccc(C(=O)Nc3ccccn3)cc2)c2c(N)nccn12 [acalabrutinib] | 0 |
| NC(=O)c1cccc(-c2cc(Nc3ccc(OC(F)(F)F)cc3)ncn2)c1 | 1 (active) |
| CN1[C@@H]2CC[C@H]1C[C@@H](OC(c1ccccc1)c1ccccc1)C2 [benztropine] | 0 |
| NS(=O)(=O)c1nn2cc(-c3ccccc3)nc2s1 | 1 (active) |

Test system: WPMY1-CANX-COX4
Test: as above
Conditions: treatment time: 24 h
In short: as §1

| SMILES | phenotypically active |
| --- | --- |
| CC/C(=C(\CC)c1ccc(O)c(CN(CC)CC)c1)c1ccc(O)c(CN(CC)CC)c1 | 1 (active) |
| CNCCC(Oc1ccc(C(F)(F)F)cc1)c1ccccc1 (stereo not drawn) [fluoxetine] | 0 |
| Cn1cc(C2=C(c3ccc(Cl)cc3Cl)C(=O)NC2=O)c2ccccc21 | 1 (active) |
| CC(C)COCC(CN(Cc1ccccc1)c1ccccc1)N1CCCC1 (stereo not drawn) [bepridil] | 1 (active) |
| COc1cc(OC)c2cc(-c3ccncc3)cnc2c1 [DMPQ dihydrochloride] | 1 (active) |
| O=C(NOCC1CC1)c1ccc(F)c(F)c1Nc1ccc(I)cc1Cl | 0 |
| Cn1cc(CCn2cnc(-c3cnn(C)c3)c2-c2ccc(C#N)cc2)cn1 | 0 |
| COc1ccc(CCNCc2ccc(OCc3ccc(Cl)nc3)c(OC)c2)cc1OC [SBE 13 hydrochloride] | 1 (active) |
| O=C(O)Cc1cccc(OCCCN(Cc2cccc(C(F)(F)F)c2Cl)CC(c2ccccc2)c2ccccc2)c1 [GW 3965 hydrochloride] | 0 |
| N#C/C(=C(/N)Sc1ccc(N)cc1)c1ccccc1C(F)(F)F | 0 |
| CCOP(=O)(OCC)C(=Cc1cc(C(C)(C)C)c(O)c(C(C)(C)C)c1)P(=O)(OCC)OCC | 0 |
| O=C([C@H](Cc1cccc(C(F)(F)F)c1)NS(=O)(=O)c1cc(F)c2c(c1)CCNC2)N1CCCC1 [(S)-PFI 2 hydrochloride] | 0 |
| Cc1noc(C)c1Cn1cc(C#N)c2cc(Oc3ccc(NC(=O)[C@@H]4CCCN4)cc3)ccc21 | 1 (active) |
| CCCS(=O)(=O)Nc1ccc(F)c(C(=O)c2c[nH]c3ncc(Cl)cc23)c1F | 0 |
| COc1c(C=O)c(O)cc2c1C(=O)c1ccccc1C2=O [Damnacanthal] | 1 (active) |
| COc1ccc(CNC(=O)Nc2ncc([N+](=O)[O-])s2)cc1 | 1 (active) |
| CC(C)(C)c1ccc2cc(C#N)c(C#N)cc2c1 | 0 |
| C[C@H]1Oc2cc(cnc2N)-c2c(nn(C)c2C#N)CN(C)C(=O)c2ccc(F)cc21 | 0 |
| CC(C)OC(=O)c1cc2c(OCC(O)CNC(C)(C)C)cccc2[nH]1 (stereo not drawn) | 1 (active) |
| COc1ccccc1OCCNCC(O)COc1cccc2[nH]c3ccccc3c12 (stereo not drawn) [Carvedilol] | 1 (active) |

| SMILES | phenotypically active |
| --- | --- |
| CCCCOc1cc(C(=O)NCCN(CC)CC)c2ccccc2n1 [cinchocaine] | 0 |
| O=S(=O)(c1cccc2cnccc12)N1CCCNCC1 [fasudil] | 1 (active) |
| Clc1ccccc1C(c1ccccc1)(c1ccccc1)n1ccnc1 [Clotrimazole] | 1 (active) |
| CSc1ccc2c(c1)N(CCC1CCCCN1C)c1ccccc1S2 (stereo not drawn) [thioridazine] | 1 (active) |
| CCCNCC(O)COc1ccccc1C(=O)CCc1ccccc1 (stereo not drawn) [propafenone] | 1 (active) |
| O=C(O)[C@@H]1[C@H]2C[C@H]3c4[nH]c5ccccc5c4CCN3C[C@@H]2CC[C@@H]1O [Yohimbinic acid monohydrate] | 1 (active) |
| COc1cc(N2CCC(N)CC2)ccc1Nc1ncc(Cl)c(-c2c[nH]c3ccccc23)n1 | 1 (active) |
| COc1cc2ncnc(Nc3ccc(Cl)cc3F)c2cc1OC | 0 |
| Cc1noc(C)c1-c1ccc2c(c1)nc(CCc1ccc(OCCCN(C)C)cc1)n2CCN1CCOCC1 | 1 (active) |
| Cc1ccc(NC(=O)c2cccc(N(C)C)c2)cc1NC(=O)c1ccc(O)cc1 | 0 |
| Cc1cc(Nc2ccc(NC(=O)c3ccc(Nc4ccnc5ccccc45)cc3)cc2)nc(N)n1 | 0 |
| Cc1ccc(NC2=CC(=O)c3sc(C)nc3C2=O)cc1 [Ryuvidine] | 1 (active) |
| C[C@]1(O)C[C@@H](c2nc(-c3ccc4ccc(-c5ccccc5)nc4c3)c3c(N)nccn32)C1 [linsitinib] | 1 (active) |
| COc1cc2c(cc1OCCCN1CCCC1)N=C(N)C21CCC1 | 0 |
| O=C(O)C[C@H](O)C[C@H](O)/C=C/c1c(C2CC2)nc2ccccc2c1-c1ccc(F)cc1 [Pitavastatin calcium] | 1 (active) |
| CC#CC(=O)N1CCC[C@H]1c1nc(-c2ccc(C(=O)Nc3ccccn3)cc2)c2c(N)nccn12 [acalabrutinib] | 0 |
| NC(=O)c1cccc(-c2cc(Nc3ccc(OC(F)(F)F)cc3)ncn2)c1 | 0 |
| CN1[C@@H]2CC[C@H]1C[C@@H](OC(c1ccccc1)c1ccccc1)C2 [benztropine] | 1 (active) |
| NS(=O)(=O)c1nn2cc(-c3ccccc3)nc2s1 | 0 |
